Laboratory results reported in PubChem BioAssay (Tox21).
Results filed as inconclusive are left out. Entries that show only a call come without a potency. Unmarked numbers belong to inactive results. Activity calls are given as the source filed them. Calls come from the whole dose curve; as a rule, active = well fitted cell-killing curve with a large enough effect in the repeat runs; inconclusive = weak or mixed curves, or effect the other way; inactive = no such curve, though single readings can be large or run the other way.

assay: qHTS assay to identify small molecule antagonists of the sonic hedgehog signaling (Shh) pathway - cell viability counter screen (AID 1259367); details: NIH/3T3 Gli1-Luc viability, CellTiter-Fluor, 24 h; series mostly up to 92.4 µM; note: nearly all actives have a fitted effect of over 55% in size
Source text: National Center for Advancing Translational Sciences [NCATS]
NIH Chemical Genomics Center [NCGC]
U.S. Environmental Protection Agency [EPA]
National Institutes of Environmental Health Sciences [NIEHS]
National Toxicology Program [NTP]
U.S. Food and Drug Administration [FDA]
The sonic hedgehog (Shh) pathway is essential for normal embryonic development. Dysregulation of the Shh pathway can cause severe developmental defects in organs. Therefore chemicals that interfere with the pathway are potential developmental toxicants. A cell line designated 3T3Gli1-Luc (DMB/OARSA/CFSAN/FDA, Laurel, MD), a NIH/3T3 derived clone containing stably integrated Gli1-Luc reporter is used to detect chemical interference of the Shh pathway, by changes in the expression of the firefly Luc gene under the control of the Gli1 transcriptional response element. This cell line was used to screen Tox21 libraries for identifying and prioritizing the potential developmental toxicants that interfere Shh pathway. Conditioned medium-stimulated mode was used to screen for chemicals inhibiting Shh signaling. The cytotoxicity of the compounds was tested in parallel by measuring the cell viability using CellTiter-Fluor assay system (Promega, Madison, WI) in the same wells.
Tox21 Assay Protocol Summary:
3T3 Gli1-Luc cells were dispensed at 2,000 per well in 5uL of culture medium into white solid bottom 1536-well plates (Greiner Bio-One, Monroe, NC) using a Multidrop Combi (Thermo Scientific, Waltham, MA) dispenser. The assay plates were incubated at 37 C and 5% CO2 for 4hr, and then 23nL of compounds dissolved in DMSO and positive control were transferred using a Pintool station (Wako, San Diego, CA). The compound transfer was followed by the addition of 1ul conditioned medium or assay buffer using two separate tips of Flying Reagent Dispenser (FRD, Aurora Discovery, San Diego, CA). The assay plates were incubated at 37C and 5% CO2 for 24hr. For viability read, after 23hr of compound treatment, 1uL of CellTiter-Fluor reagent (Promega Corporation, Madison, WI) was added to each well of the assay plates using Flying Reagent Dispenser (FRD, Aurora Discovery, San Diego, CA) and incubated the assay plates at 37C for 1hr. The fluorescence signal was quantified using a ViewLux plate reader (Perkin Elmer, Shelton, CT).
Potency is the fitted concentration of half-maximal effect.

Compound | Potency | viability change, negative = cytotoxic
Cc1c[nH]c(=O)[nH]c1=O | inactive | –
O=C(O)C[C@H](O)C[C@H](O)/C=C/c1c(C2CC2)nc2ccccc2c1-c1ccc(F)cc1 | – | -0.451% [at 19 µM]
Cc1cccc2c1ccc1ccccc12 | inactive | –
Nc1cc([N+](=O)[O-])cc(Cl)c1O | inactive | –
CC(C)(C)c1cc(CCC(=O)OCCSCCOC(=O)CCc2cc(C(C)(C)C)c(O)c(C(C)(C)C)c2)cc(C(C)(C)C)c1O | inactive | –
[Cl][Sc]([Cl])[Cl] | inactive | –
O=C1C=CC(=O)N1c1cccc(N2C(=O)C=CC2=O)c1 | 7.7 µM (active) | –
CCC(=O)OC/C=C(\C)CCC=C(C)C | inactive | –
O=C1c2ccccc2C(=O)c2c(Cl)cccc21 | inactive | –
CCc1c(C)cc(N)c(CC)c1N | inactive | –
Nc1ccc(F)c([N+](=O)[O-])c1 | inactive | –
C[C@H]1O[C@@H](O[C@H]2CC[C@@]3(C)[C@H](CC[C@@H]4[C@@H]3C[C@@H](O)[C@]3(C)[C@@H](C5=CC(=O)OC5)CC[C@]43O)C2)C[C@H](O)[C@@H]1O[C@H]1C[C@H](O)[C@H](O[C@H]2C[C@H](O)[C@H](O[C@@H]3O[C@H](CO)[C@@H](O)[C@H](O)[C@H]3O)[C@@H](C)O2)[C@@H](C)O1 | inactive | –
Nc1c(Br)cc([N+](=O)[O-])cc1Br | inactive | –
c1ccc(-c2nc3ccccc3[nH]2)cc1 | inactive | –
O=C(N[C@H](CO)[C@H](O)c1ccc([N+](=O)[O-])cc1)C(Cl)Cl | inactive | –
O=c1[nH]cccc1O | inactive | –
C/C=C/C(=O)C1=C(C)C=CCC1(C)C | inactive | –
N#CCCOCCC#N | inactive | –
CCc1cccc(C)c1N(C(=O)CS(=O)(=O)O)C(C)COC (stereo not given) | inactive | –
NC(=O)C1CO1 (stereo not given) | inactive | –

Compound | Potency | viability change, negative = cytotoxic
Cc1ccc(S(=O)(=O)C(I)I)cc1 | 7.7 µM (active) | –
Cc1cccc(C)c1C | inactive | –
SC1CCCCC1 | inactive | –
CCN(CC)c1ccc(C=O)cc1 | inactive | –
CN1CCN(C)CC1 | inactive | –
O=[N+]([O-])c1ccc(CO)cc1 | inactive | –
Oc1cccc2c(O)cccc12 | 30.6 µM (active) | –
Oc1ccc(C2(c3ccc(O)c(C4CCCCC4)c3)CCCCC2)cc1C1CCCCC1 | 21.7 µM (active) | –
O=C(Nc1ccccc1)c1cc(Cl)ccc1O | 54.5 µM (active) | –
CC(=O)CC(N)=O | inactive | –
C=C(C)CCO | inactive | –
CCOC(=O)[C@H](C)O | inactive | –
CCCCCCCCCCCCCCCCC(C(=O)O)C(O)(CC(=O)O)C(=O)O (stereo not given) | inactive | –
ClC(c1ccccc1)(c1ccccc1)c1ccccc1 | inactive | –
O=C1OCc2ccccc21 | inactive | –
O=C(Nc1ccc([N+](=O)[O-])cc1)Nc1ccc([N+](=O)[O-])cc1 (tested in a mixture with another compound) | inactive | –
CC1CCC(C(C)(C)O)CC1 (stereo not given) | inactive | –
CSc1nnc(C(C)(C)C)c(=O)[nH]1 | inactive | –
CC(C=O)c1ccccc1 (stereo not given) | inactive | –
CCSCC | 57.6 µM (active) | –
